Results from PubChem BioAssay (NCI).
About 83,000 compounds went through this panel and 20% of them were active in at least one assay; those are over-represented in the sample as a whole.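 Note: values are percent growth. 100 is the growth of untreated cells, values between 100 and 0 indicate rising inhibition; between -100 and 0 indicates cell death.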 A number with no mark means an inactive call. Activity calls are given as the source filed them.

The molecules below were run on SK-MEL-28 melanoma (assay: NCI-60 one-dose screen, 48 h (100 = growth as untreated, 0 = no growth, -100 = all killed)). Conditions: 10 µM.
Procedure: Growth inhibition of the SK-MEL-28 human tumor cell line is measured as a screen for anti-cancer activity. Cells are grown in 96 well plates and exposed to the test compound for 48 hours. Compounds are tested at a single concentration, which is 10^-5 M for most compounds. The reported endpoint is percent growth (GI% or GIPRCNT), where numbers from 0 - 100% represent growth inhibition, and numbers from -100% - 0 represent cell death. For example, a value of 40 represents 60% growth inhibition. A value of 0 means no net growth occurred over the course of the experiment. A value of -40 indicates 40% of cells at the beginning of the experiment died by the end of the experiment. A value of -100 means all cells are dead at the end of the experiment.
NCI-60 Human Tumor Cell Lines Screen was performed using the standard one-dose NCI protocol, which is described in more detail at https://dtp.cancer.gov/discovery_development/nci-60/default.htm.
Compounds with GIPRCNT values below 10 were considered active. Activity score was based on GIPRCNT using the following formula: […]
Score is 0 for GIPRCNT values of 100 or above, 50 for GIPRCNT values of 0, and 100 for GIPRCNT values of -100.

SMILES | growth
CCCOCC(O)CNCCN (stereo not given) | 110%
CCOC(=O)c1c(C)n(-c2ccc(Cl)cc2)c2ccc(OC(=O)/C=C/c3ccccc3)cc12 | 81.9%
COc1cc(-c2n/c(=C\c3c(O)[nH]c4ccccc34)cc3c2=Nc2ccccc2-3)cc(OC)c1OC | 42.8%
C/C(=N\NC(=S)N1CCCC1)c1ccccn1 | 24.3%
CCOC(=S)Sc1ccc([N+](=O)[O-])cc1[N+](=O)[O-] | 67.5%
NC(=O)c1ccc(Br)o1 | 107%
O=C(c1ccc(Cl)cc1)c1no[n+]([O-])c1C(=O)c1ccc(Cl)cc1 | 117%
Cc1c(C(=O)N[C@H](CO)Cc2ccccc2)[nH]c2ccc(Cl)cc2c1=O | 114%
CC(C)OCc1cc(CN2CCN(c3cccc(Cl)c3)CC2)c(O)c2ncccc12 | -2.34% (active)
COc1cc(Cl)cc(-c2nn(-c3cccc(NC(=O)Nc4cccc(C(F)(F)F)c4)c3)cc2-c2ccncc2)c1 | 14.1%
COc1ccc(-c2nc(NC(=O)CS(=O)(=O)c3ccc(F)cc3)sc2C)cc1 | 88.5%
C[C@H](NC(=O)[C@@H]1CSSC[C@@H](NC(=O)Cc2nc3ccccc3cc2O)C(=O)NCC(=O)N1C)c1ccccc1 | 67.4%
N#C/C(=C/c1cc([N+](=O)[O-])ccc1Cl)C(N)=O | 105%
Cc1ccc(NC(=O)/C=N/O)cc1C | 104%
CCOC(=O)c1cc2c(n1Cc1ccccc1)-c1oncc1CC2 | 89.8%
O=C(O)c1ccccc1C(=O)c1cccc2c(F)cccc12 | 111%
COc1ccc(-c2cc(/C=C3\C(=O)Nc4cc(Cl)ccc43)[nH]n2)cc1OC | 74.6%
COc1ccc2nc(C)cc(Nc3ccc(Cl)cc3)c2c1 | 105%
CC1(C)CNC(=O)N1 | 114%
CS(=O)(=O)Nc1ccc(OCc2nnc(-c3ccc(Cl)cc3)o2)c(F)c1 | 102%

SMILES | growth
COc1ccc2oc(=O)cc(C3c4ccc([nH]4)C(c4cc(=O)oc5ccc(OC)cc45)c4ccc([nH]4)C(c4cc(=O)oc5ccc(OC)cc45)c4ccc([nH]4)C(c4cc(=O)oc5ccc(OC)cc45)c4ccc3[nH]4)c2c1 (stereo not given) | 1.37% (active)
C[N+]1(CC2CO2)CCCCCC1 (stereo not given) | 104%
COc1cc(C(c2c[nH]c3ccccc23)N2CCCC2)ccc1OCc1ccccc1 (stereo not given) | 98%
O=C(OCC1OC(n2cc(C(F)(F)F)c(=O)[nH]c2=O)CC1OC(=O)c1ccc([N+](=O)[O-])cc1)c1ccc([N+](=O)[O-])cc1 (stereo not given) | 86.9%
COc1ccc(-c2n/c(=C\c3c(O)[nH]c4ccccc34)cc3c2=Nc2ccccc2-3)cc1 | -25.6% (active)
O=C(O)CCCN1C(=O)NC2(C1=O)c1ccccc1-c1ccccc12 | 107%
CCOC(=O)/C(C#N)=C(/C)C1CC1 | 106%
COCCNCC(O)Cn1c2ccc(Cl)cc2c2cc(Cl)ccc21 (stereo not given) | -26.3% (active)
NC1CCC(Nc2nc(NCc3ccc(-c4ccco4)nc3)c3ncn(C4CCCC4)c3n2)CC1 (stereo not given) | 0.269% (active)
COc1cc(C2=Nc3c/c(=C\c4c(O)[nH]c5ccc(Cl)cc45)ccc3=N2)cc(OC)c1OC | -35.7% (active)
Nc1c(CNCc2nnn(Cc3ccccc3)c2N)nnn1Cc1ccccc1 | 115%
O=C1/C(=C/c2ccc(O)cc2)CSc2ccc(Cl)cc21 | 107%
Cc1ccc(-c2cc(C(=O)Nc3ccc(S(=O)(=O)N4CCCCC4)cc3)[nH]n2)c(O)c1 | 78.7%
CCN(CC)CC(O)CNc1ccnc2cc(Cl)c(Cl)cc12 (stereo not given) | 97.6%
Oc1cc(O)c(Br)cc1Br | 111%
O=C(O)c1ccc(CNc2ccc(C(=O)CCl)cc2)cc1 | 95.2%
O=C(c1ccccc1)C(Nc1ccccc1)c1ccccc1 (stereo not given) | 99%
Cc1cc(C)c(/C=C2\C(=O)Nc3ccc(NC(=O)CCCCCCC(=O)NO)cc32)[nH]1 | 24%
Cc1ccc(-n2c(-c3cc4c([nH]c5ccccc54)c(-c4cccc(O)c4)n3)n[nH]c2=S)cc1 | 7.56% (active)
COc1cc2nc(Sc3sc(N)nc3C)n(-c3ccc(Oc4ccccc4)cc3)c(=O)c2cc1OC | 97.9%
